Results reported in PubChem BioAssay (NCATS).
Values without a mark were called inactive. Results filed as inconclusive are left out. Calls of active or inactive are those of the source. Unless noted, calls come from the whole dose curve; as a rule, active = well fitted curve in either direction with a large enough effect (not every such curve was filed as active); inconclusive = small, poorly fitted or top-dose-only effect, or another doubt; inactive = flat fitted curve, though single readings scatter.

Legend:
[1] = molecular target: Lysosomal acid glucosylceramidase (Homo sapiens) (UniProt P04062); assay: Glucocerebrosidase-p2 (AID 348; in the data active = potency below about 10 µM; note: potency is the fitted concentration of half-maximal effect); conditions: purified GBA, blue fluorogenic substrate, 40 min
Summary of the method: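 Normal human glucocerebrosidase (0.2 nM) with blue fluorogenic substrate (80 uM final) in citrate/phosphate pH 5.9 with 10mM sodium taurocholate, 0.01% tween-20; 40 min RT, NaOH/glycine stop; fluorescence Ex 365/Em 440; AC50 from a titration from 0.6 nM upwards.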

[2] = AP1 Signaling Pathway (AID 357); conditions: ME-180 AP-1-bla reporter, EGF-induced, beta-lactamase ratio, 5 h; at 7.69 µM (top of the series) unless noted;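 note: ME-180 reporter cells stimulated with EGF at its EC50 level; % is set by controls: 0 for no effect and ±100 for the full control effect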
Summary of the method: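 A ratiometric CCF4 readout (405 nm excitation; 460 and 530 nm emission) quantified AP-1-driven beta-lactamase in ME-180 cells after 5 h with compound and EC50 EGF; AC50 values were derived for activators and inhibitors.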

[3] = Stat Signaling Pathway (AID 446); conditions: ME-180 SIE beta-lactamase reporter, IL-6 stimulated, 5 h; at 7.69 µM (top of the series) unless noted;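 note: ME-180 cervical cancer cells given 40 pM IL-6 alongside compound; SIE-controlled beta-lactamase reporter measured as 460/530 nm FRET emission ratio; % is set by controls: 0 for no effect and ±100 for the full control effect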
Summary of the method: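 FRET read-out (405 nm excitation, 460/530 nm emission) of a beta-lactamase reporter under a STAT-inducible element in ME-180 cervical carcinoma cells. Cells with compound receive 40 pM IL-6 for 5 h. Values are normalised to AC90 stimulation and AC90 JAK-inhibitor controls.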

[4] = molecular target: Glucocorticoid receptor (Homo sapiens) (UniProt P04150); assay: GR-GFP Redistribution (AID 450;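 active = compounds whose dose series gives a full or clear partial fitted curve of increased nuclear translocation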; note: potency is the fitted concentration of half-maximal effect); conditions: U2OS GR-GFP nuclear translocation, laser cytometry, 2 h
[5] = molecular target: Glucocorticoid receptor (Homo sapiens) (UniProt P04150); assay: GR-EFC Redistribution (AID 451; calls by dose curve; note: potency is the fitted concentration of half-maximal effect); conditions: CHO-K1 GR-EFC translocation, beta-gal luminescence, 2 h
Summary of the method: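 Translocation of GR-ED fusion to nuclear EA restores b-gal, read by luminescence after 1 h room-temperature detection. Engineered CHO-K1 biosensor cells, 1,000/well, exposed 2 h at 37 C to titrations up to 46 uM final.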

[6] = molecular target: Mitogen-activated protein kinase 10 (Mus musculus) (UniProt Q61831); assay: JNK3 AlphaScreen Assay (AID 530); conditions: JNK3 lysate, c-Jun phosphorylation; series mostly up to 11.4 µM;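 note: kinase came from lysate of stimulated human HepG2 cells; signal reports phosphorylation of biotinylated GST-cJun 1-79 at Ser73 with 10 µM ATP; % is set by controls: 0 for no effect and ±100 for the full control effect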
Summary of the method: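 Kinase buffer: 20 mM Tris-HCl pH 7.6, 10 mM MgCl2, 1 mM DTT, 0.1 mM Na3VO4, 0.01% Tween-20; ATP 10 uM. Substrate biotin-GST-cJun(1-79), enzyme from activated HepG2 lysates. Detection by Ser73 phospho-antibody AlphaScreen.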

[7] = molecular target: 3',5'-cyclic-AMP phosphodiesterase 4B (Homo sapiens) (UniProt Q07343); assay: qHTS Assay for Inhibitors of PDE-IV (AID 607; active = well fitted activation curve with a large enough effect in the main read-out, with a control signal flat, not every such curve was filed as active; note: % of control where 0% means no effect); conditions: HEK293 ACTOne CNG channel cells, membrane potential fluorescence; series mostly up to 22.9 µM
Summary of the method: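 Cell-based read-out of cAMP via a modified cyclic nucleotide-gated channel and membrane potential dye (535/590 nm) in HEK293 cells expressing PDE4 endogenously. Compounds tested up to 22.9 uM final; 100 uM RO 20-1724 reference.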

[8] = molecular target: Cytochrome P450 2C9 (Homo sapiens) (UniProt P11712); assay: qHTS Assay for Inhibitors and Substrates of Cytochrome P450 2C9 (AID 883; active = well fitted curve in the direction sought with a large enough effect; an effect the other way counts as inactive or inconclusive; note: potency is the fitted concentration of half-maximal effect; nearly all actives have a fitted effect of over 60% in size); conditions: recombinant CYP2C9, luciferin-H luminescence, 60 min; series mostly up to 11.4 µM
Summary of the method: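 Turnover of Luciferin-H (100uM, KM) by 10nM human CYP2C9 was measured over 60 min at 37C with NADPH regeneration; inhibitors and some substrates reduce luminescence. Data normalized to sulphaphenazole 57uM.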

[9] = molecular target: Cytochrome P450 3A4 (Homo sapiens) (UniProt P08684); assay: qHTS Assay for Activators of Cytochrome P450 3A4 (AID 885; active = well fitted curve in the direction sought with a large enough effect; an effect the other way counts as inactive or inconclusive; note: nearly all actives have a fitted effect of over 65% in size); conditions: recombinant CYP3A4, Luciferin-PPXE luminescence, 60 min; series mostly up to 11.4 µM
Summary of the method: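 Luminescent readout of luciferin formed from 25 uM Luciferin-PPXE (KM level) by 20 nM CYP3A4 in 200 mM KPO4, with 60 min NADPH-driven reaction at room temperature after 10 min compound exposure. Ketoconazole (57 uM) defined 100% inhibition.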

[10] = molecular target: Cytochrome P450 2C19 (Homo sapiens) (UniProt P33261); assay: qHTS Assay for Inhibitors and Substrates of Cytochrome P450 2C19 (AID 899; active = well fitted curve in the direction sought with a large enough effect; an effect the other way counts as inactive or inconclusive; note: potency is the fitted concentration of half-maximal effect; nearly all actives have a fitted effect of over 60% in size); conditions: recombinant CYP2C19, luciferin-H EGE luminescence; series mostly up to 11.4 µM
Summary of the method: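 Reactions contain 5nM enzyme, 10uM Luciferin-H EGE (KM) and 50mM KPO4; compound preincubates 10 min at 37C, NADPH regeneration starts turnover for 60 min. Luminescence after detection reagent gives activity.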

[11] = qHTS Assay for Identification of Small Molecule Agonists for Hypoxia Response Element Signaling Pathway (AID 914; active = well fitted activation curve with a large enough effect in the signal ratio, with a control signal flat, not every such curve was filed as active; the % refers to the signal ratio; note: % of control where 0% means no effect); conditions: ME-180 (cervical carcinoma) HRE-bla reporter, beta-lactamase ratio, CoCl2, 17 h; activation: stronger effect = higher value
Summary of the method: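 HRE-bla ME-180 cells with beta-lactamase reporter under hypoxia response element, compounds with EC50 CoCl2 for 17 hours at 37 C. CCF4 substrate, 460nm/530nm emission ratio gave %Activity; AC50 from titration series.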

[12] = molecular target: Cytochrome P450 1A2 (Homo sapiens) (UniProt P05177); assay: p450-cyp1a2 (AID 410; calls by dose curve;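 note: -100% = full effect of reference inhibitor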); conditions: recombinant CYP1A2, luciferin-ME demethylation, luminescence; series mostly up to 11.4 µM
Summary of the method: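 20nM CYP1A2, 100uM Luciferin-ME (=Km), 100mM KPO4; cpd 10 min RT; +NADPH regen, 60 min RT; stop/detect 20 min; luminescence. Normalized to furafylline 57 uM = full inhibition.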

[13] = NFAT Signaling Pathway (AID 444); conditions: Jurkat NFAT-bla M1, carbachol, beta-lactamase ratio, 5 h; at 7.69 µM (top of the series) unless noted;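 note: carbachol stimulus at about its EC50 of 1 µM final; % is set by controls: 0 for no effect and ±100 for the full control effect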
Summary of the method: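 Read-out: CCF4 FRET ratio (460 nm/530 nm) after 1 h RT dye loading, used for %activity and AC50 from titration series. Cells: Jurkat NFAT-β-lactamase/M1 line, treated with compound plus 1 uM carbachol for 5 h, 37 °C.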

Chain of Lysosomal acid glucosylceramidase (Homo sapiens) (P04062 whole entry, looked up): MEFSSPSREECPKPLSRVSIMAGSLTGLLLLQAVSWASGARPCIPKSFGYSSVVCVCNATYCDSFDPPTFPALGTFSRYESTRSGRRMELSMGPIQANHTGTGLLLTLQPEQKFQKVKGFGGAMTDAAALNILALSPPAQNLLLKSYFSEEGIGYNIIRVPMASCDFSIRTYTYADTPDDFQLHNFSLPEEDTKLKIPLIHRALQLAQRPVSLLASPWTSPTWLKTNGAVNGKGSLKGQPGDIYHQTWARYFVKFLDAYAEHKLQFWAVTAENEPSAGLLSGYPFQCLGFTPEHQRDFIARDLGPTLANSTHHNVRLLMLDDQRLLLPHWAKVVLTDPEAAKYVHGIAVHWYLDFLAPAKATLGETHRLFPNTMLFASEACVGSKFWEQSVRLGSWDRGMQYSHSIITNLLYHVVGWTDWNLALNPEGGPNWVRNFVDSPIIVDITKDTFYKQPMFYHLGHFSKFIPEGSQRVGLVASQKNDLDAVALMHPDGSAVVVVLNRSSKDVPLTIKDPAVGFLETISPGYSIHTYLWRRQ
Chain of 3',5'-cyclic-AMP phosphodiesterase 4B (Homo sapiens) (Q07343 whole entry, looked up): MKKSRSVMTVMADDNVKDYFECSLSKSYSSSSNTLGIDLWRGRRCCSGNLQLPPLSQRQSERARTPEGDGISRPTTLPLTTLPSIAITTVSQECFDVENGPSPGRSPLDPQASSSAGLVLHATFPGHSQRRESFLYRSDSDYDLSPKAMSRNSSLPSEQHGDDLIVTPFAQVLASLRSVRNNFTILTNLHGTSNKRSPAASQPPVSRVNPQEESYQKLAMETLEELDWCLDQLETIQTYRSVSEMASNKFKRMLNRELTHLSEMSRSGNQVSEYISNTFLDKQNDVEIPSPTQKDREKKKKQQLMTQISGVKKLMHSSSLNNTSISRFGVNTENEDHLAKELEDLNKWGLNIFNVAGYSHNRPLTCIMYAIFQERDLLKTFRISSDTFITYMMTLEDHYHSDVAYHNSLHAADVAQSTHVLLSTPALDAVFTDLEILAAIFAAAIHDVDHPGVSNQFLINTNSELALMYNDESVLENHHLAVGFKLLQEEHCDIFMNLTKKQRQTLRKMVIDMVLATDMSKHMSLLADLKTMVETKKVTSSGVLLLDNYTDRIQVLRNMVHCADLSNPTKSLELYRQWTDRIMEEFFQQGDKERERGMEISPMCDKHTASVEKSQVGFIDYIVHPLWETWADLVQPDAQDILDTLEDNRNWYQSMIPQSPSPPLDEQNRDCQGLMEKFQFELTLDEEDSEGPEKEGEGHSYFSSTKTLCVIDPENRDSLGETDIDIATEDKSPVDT
Chain of Glucocorticoid receptor (Homo sapiens) (P04150 whole entry, looked up, the tested form may be a part): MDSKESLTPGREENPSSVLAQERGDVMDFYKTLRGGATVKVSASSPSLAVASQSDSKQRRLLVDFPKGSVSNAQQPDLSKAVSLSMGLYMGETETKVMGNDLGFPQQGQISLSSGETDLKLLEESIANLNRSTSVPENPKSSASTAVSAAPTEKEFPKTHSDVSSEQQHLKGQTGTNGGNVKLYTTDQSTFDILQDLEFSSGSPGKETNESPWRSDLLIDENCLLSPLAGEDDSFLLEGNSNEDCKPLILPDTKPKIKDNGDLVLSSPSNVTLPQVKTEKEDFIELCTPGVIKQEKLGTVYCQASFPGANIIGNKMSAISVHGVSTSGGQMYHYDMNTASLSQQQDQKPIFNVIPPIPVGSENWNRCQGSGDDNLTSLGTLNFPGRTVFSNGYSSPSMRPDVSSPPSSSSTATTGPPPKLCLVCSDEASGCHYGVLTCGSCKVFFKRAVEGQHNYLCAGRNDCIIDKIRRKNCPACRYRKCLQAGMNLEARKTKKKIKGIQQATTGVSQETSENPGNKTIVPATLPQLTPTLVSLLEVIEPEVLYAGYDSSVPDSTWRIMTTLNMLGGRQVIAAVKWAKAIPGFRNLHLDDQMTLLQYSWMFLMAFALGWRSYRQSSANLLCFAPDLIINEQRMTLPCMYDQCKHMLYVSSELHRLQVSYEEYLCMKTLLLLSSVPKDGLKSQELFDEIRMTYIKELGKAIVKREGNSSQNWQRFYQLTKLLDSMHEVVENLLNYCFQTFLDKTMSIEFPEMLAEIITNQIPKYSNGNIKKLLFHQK
Chain of Cytochrome P450 2C19 (Homo sapiens) (P33261 whole entry, looked up): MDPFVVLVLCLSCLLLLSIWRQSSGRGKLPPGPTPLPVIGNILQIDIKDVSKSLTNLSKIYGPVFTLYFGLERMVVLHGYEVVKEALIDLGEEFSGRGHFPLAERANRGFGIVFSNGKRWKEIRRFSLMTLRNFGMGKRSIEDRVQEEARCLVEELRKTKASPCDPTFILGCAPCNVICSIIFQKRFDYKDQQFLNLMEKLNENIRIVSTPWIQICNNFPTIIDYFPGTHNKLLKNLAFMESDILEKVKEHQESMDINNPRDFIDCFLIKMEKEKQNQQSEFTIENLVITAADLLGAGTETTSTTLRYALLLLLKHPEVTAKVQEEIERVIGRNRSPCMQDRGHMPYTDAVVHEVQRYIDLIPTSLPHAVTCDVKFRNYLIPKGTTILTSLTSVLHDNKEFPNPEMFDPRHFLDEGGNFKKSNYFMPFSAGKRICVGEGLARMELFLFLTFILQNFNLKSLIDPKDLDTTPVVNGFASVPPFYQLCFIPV
Chain of Cytochrome P450 2C9 (Homo sapiens) (P11712 whole entry, looked up): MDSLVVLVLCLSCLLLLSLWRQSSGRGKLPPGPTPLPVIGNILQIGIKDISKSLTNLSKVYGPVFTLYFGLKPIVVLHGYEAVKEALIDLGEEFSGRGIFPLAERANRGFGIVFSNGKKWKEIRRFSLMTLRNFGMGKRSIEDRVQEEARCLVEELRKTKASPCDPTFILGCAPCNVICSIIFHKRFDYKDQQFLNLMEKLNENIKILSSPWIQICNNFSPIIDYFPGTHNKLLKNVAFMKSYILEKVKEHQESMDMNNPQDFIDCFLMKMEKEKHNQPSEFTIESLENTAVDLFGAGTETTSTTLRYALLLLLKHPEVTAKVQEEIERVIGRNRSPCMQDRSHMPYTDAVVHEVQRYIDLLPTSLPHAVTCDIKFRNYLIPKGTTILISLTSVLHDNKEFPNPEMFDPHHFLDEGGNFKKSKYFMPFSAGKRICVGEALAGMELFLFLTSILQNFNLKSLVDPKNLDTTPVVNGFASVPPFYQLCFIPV
Chain of Cytochrome P450 1A2 (Homo sapiens) (P05177 whole entry, looked up): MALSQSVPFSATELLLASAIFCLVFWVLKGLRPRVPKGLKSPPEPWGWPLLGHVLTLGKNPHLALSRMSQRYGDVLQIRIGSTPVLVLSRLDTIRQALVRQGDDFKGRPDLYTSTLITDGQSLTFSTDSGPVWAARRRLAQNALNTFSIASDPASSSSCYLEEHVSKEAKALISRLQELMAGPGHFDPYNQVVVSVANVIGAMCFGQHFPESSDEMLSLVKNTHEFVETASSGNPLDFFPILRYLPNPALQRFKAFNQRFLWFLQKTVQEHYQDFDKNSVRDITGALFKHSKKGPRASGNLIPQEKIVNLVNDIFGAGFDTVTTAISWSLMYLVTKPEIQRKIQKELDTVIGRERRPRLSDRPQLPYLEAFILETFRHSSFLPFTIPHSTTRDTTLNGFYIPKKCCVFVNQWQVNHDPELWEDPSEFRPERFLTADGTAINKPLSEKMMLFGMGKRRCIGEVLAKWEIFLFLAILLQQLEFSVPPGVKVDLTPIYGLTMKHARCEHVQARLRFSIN
Chain of Cytochrome P450 3A4 (Homo sapiens) (P08684 whole entry, looked up): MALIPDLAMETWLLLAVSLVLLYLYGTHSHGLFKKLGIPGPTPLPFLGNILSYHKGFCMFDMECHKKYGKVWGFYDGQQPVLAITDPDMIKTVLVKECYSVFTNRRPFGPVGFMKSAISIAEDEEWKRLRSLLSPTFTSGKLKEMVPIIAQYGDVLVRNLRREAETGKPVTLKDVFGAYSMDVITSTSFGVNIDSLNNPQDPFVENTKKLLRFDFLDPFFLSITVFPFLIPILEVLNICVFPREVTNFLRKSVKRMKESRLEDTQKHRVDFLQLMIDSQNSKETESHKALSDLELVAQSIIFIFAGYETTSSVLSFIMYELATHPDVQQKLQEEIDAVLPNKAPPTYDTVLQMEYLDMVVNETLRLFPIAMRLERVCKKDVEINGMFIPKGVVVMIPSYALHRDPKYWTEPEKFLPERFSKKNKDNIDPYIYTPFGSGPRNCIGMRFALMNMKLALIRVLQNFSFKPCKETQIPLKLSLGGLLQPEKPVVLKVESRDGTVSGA

SMILES | Potency [1] [µM] | activity change, negative = inhibition [2] [%] | activity, negative = inhibition [3] [%] | Potency [4] [µM] | Potency [5] [µM] | Potency [6] | Potency [7] | Potency [8] | Potency [9] | Potency [10] | activation [11] [%] | activity change, negative = inhibition [12] | activity change, negative = inhibition [13] [%]
Nc1ncnc2nc(-c3ccc(C[P+](c4ccccc4)(c4ccccc4)c4ccccc4)cc3)[nH]c12 | > 11.4 | 3.32 | 1.06 | > 46 | > 9.22 | inactive | inactive |  |  |  |  |  | 
O=C(c1ccc([N+](=O)[O-])cc1)[C@@H](Br)[C@@H](Br)c1ccnc2ccccc12 | > 11.4 | -11.4 |  | > 46 |  | inactive | inactive | 3.16 µM (active) | inactive | 1.26 µM (active) |  |  | 
COc1ccc(CC[N@+]2(C)COc3cc4oc(=O)cc(C)c4cc3C2)cc1OC | 11 | 10.2 | 5.96 | > 46 | > 9.22 |  | inactive |  |  |  |  |  | 
C[C@H](CCC(=O)O)[C@H]1CC[C@@H]2[C@H]3CC[C@H]4C[C@H](O)CC[C@@]4(C)[C@@H]3CC[C@@]21C | > 11.4 | 17.2 | -10 | > 46 | > 9.22 | inactive | inactive |  |  |  |  |  | 
CN(C)C(=O)C1CCN(Cc2c[nH]c3ccccc23)CC1 | > 11.4 | -1.75 | -4.74 | > 46 |  | inactive | inactive |  |  |  | 16.5 |  | 
Cc1nnc(S(=O)(=O)c2ccc(N=Nc3c(N)nc(N)nc3N)cc2)s1 | > 11.4 |  | -3.59 | > 46 | > 9.22 | inactive | inactive |  |  |  |  | -10.2% [at 2.29 µM] | 7.42
c1ccc2c(c1)-c1ccccc1C2N1CC2CCC(CC2)C1 | > 11.4 | 22.5 | 17.6 | > 46 | > 9.22 |  | inactive |  |  |  |  |  | 
